Most compounds without a hit are left out; they make up all but 0.64% or so of the library.
RECQ1 inh-1 – RECQ1 (human) helicase inhibition. P46063. RECQ1 DNA unwinding, red fluorescence kinetic read. Potency, µM (titrated, usually from 57.3 µM), for inactives: top-dose activity, negative = inhibition, most hits filed as inhibitors. actives 0.54% (n = 240,000). AID 2549;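 note: plate controls were vehicle for no effect and no enzyme for full effect; nearly all actives have a fitted effect of over 30% in size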
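50 nM RECQ1T1 preincubated 15 min with compound in Tris pH 8.0 buffer with MgCl2, DTT, Tween-20 and 2.5 ug/ml poly(dI-dC); started with 200 nM TAMRA/BHQ-2 forked duplex and 2 mM ATP. Unwinding read as fluorescence (525/598 nm), two reads 2 h apart.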
TexasRed fluor – Texas Red fluorescence interference in TRb-SRC2 counter-screen. TRb/SRC2 Texas Red total fluorescence interference. Potency, µM (titrated, usually from 106 µM), without a hit: at the top dose fluorescence change, negative = quenching. actives 0.29% (n = 280,000); active = well fitted curve in either direction with a large enough effect; inconclusive = small, poorly fitted or top-dose-only effect
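Flags fluorescent or light-absorbing compounds by total fluorescence, S + 2P, at 555 nm excitation and 632 nm emission. Mixture: 20 nM Texas Red SRC2 peptide, 0.6 uM human TRb LBD, 1 uM T3, 5% DMSO; compound exposure 5 h at ambient temperature.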
BLM inh – blocks DNA unwinding by human BLM helicase. P54132. recombinant BLM DNA unwinding, fluorescence dequenching. Potency, µM (highest dose often 56.1 µM), for inactives: at the top dose activity change, negative = inhibition, actives largely listed as inhibitors. actives 0.2% (n = 350,000). AID 2528;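 note: plate controls were vehicle for no effect and no enzyme for full effect; nearly all actives have a fitted effect of over 35% in size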
Target sequence (P54132 whole entry, looked up): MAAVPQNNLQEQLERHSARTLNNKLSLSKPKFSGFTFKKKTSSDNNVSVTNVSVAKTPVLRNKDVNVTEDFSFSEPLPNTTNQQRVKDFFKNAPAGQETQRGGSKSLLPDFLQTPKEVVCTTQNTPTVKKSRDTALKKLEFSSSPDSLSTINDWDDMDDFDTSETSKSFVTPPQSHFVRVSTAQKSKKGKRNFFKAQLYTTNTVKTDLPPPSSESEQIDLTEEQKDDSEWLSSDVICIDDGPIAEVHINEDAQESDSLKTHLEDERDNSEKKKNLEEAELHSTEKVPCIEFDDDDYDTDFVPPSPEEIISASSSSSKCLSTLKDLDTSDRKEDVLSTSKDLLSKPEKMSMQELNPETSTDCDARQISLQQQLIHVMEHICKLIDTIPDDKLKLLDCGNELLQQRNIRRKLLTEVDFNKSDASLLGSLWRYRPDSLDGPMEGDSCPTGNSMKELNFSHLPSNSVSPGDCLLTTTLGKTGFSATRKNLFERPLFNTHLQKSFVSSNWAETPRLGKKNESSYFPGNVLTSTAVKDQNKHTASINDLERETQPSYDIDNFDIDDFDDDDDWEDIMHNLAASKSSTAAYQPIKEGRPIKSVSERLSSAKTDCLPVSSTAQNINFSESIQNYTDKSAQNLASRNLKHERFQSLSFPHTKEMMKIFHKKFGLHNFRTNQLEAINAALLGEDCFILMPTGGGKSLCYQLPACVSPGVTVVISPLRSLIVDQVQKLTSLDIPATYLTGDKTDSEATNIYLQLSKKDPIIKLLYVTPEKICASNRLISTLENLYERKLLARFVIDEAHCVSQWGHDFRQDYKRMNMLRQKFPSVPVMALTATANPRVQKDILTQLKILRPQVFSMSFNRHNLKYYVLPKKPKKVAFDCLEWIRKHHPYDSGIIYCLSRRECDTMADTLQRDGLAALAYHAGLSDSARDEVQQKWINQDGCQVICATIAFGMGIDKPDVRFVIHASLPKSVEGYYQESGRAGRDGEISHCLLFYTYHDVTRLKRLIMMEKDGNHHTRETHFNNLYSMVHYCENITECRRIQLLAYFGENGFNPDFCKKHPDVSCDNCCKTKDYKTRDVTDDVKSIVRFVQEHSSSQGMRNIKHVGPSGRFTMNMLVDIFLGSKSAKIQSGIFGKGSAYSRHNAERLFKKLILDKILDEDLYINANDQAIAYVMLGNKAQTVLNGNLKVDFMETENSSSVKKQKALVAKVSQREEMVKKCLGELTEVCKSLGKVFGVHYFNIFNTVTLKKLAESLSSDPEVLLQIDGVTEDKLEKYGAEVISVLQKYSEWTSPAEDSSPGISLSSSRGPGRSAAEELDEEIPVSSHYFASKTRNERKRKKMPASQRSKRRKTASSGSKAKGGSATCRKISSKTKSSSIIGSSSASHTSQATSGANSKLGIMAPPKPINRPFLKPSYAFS
TRb SRC2 PPI – disrupts binding of human TR beta to SRC2; actives 0.065% (n = 280,000); TRbeta-SRC2 peptide binding, fluorescence polarization; receptor liganded with 1 µM T3; Potency, µM (doses to about 106 µM), without a hit: at the highest dose activity change, negative = inhibition, actives largely listed as inhibitors;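 note: plate controls were bound peptide for no effect and peptide without receptor for full effect; nearly all actives have a fitted effect of over 50% in size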
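Polarization signal, normalized between peptide-alone and full complex controls, measured compound effects on T3-liganded human TRb LBD (0.6 uM) binding 20 nM Texas Red SRC2 peptide after 5 hr.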
RECQ1 inh conf – confirmation of human RECQ1 helicase inhibitors | actives 28% (n = 610) | Potency, µM (top dose mostly 229 µM), without a hit: at the highest dose activity change, negative = inhibition, hits mostly inhibitors | shares compounds with RECQ1 inh-1 | AID 2708 | RECQ1 helicase DNA unwinding, fluorescence; note: nearly all actives have a fitted effect of over 45% in size
RECQ1 ADP FP – displaces ADP in a fluorescence polarization counter-screen for RECQ1 hits; AID 2711; actives 27% (n = 530); Potency, µM (series often up to 228 µM), for the others: at the highest dose activity change, negative = inhibition, actives largely listed as inhibitors; shares compounds with RECQ1 inh-1; ADP fluorescence polarization displacement counterscreen; note: nearly all actives have a fitted effect of over 45% in size
RECQ1 inh-2 – RECQ1 helicase inhibition confirmed, round 2. Potency, µM (doses to about 119 µM), for inactives: top-dose activity, negative = inhibition, usual class: inhibitors. AID 504841. actives 15% (n = 1,100). recombinant RECQ1 DNA unwinding, red fluorescence. shares compounds with RECQ1 inh-1; note: nearly all actives have a fitted effect of over 50% in size
Numbers without * were called inactive; ? = inconclusive; . = no result shown; ! = repeats disagree; [ ] = remark or other dose. Unless noted, calls come from the whole dose curve; as a rule, active = well fitted curve in the direction sought with a large enough effect; inconclusive = small, poorly fitted or top-dose-only effect, or another doubt; inactive = no such curve, though single readings can be large; an effect the other way counts as inactive or inconclusive. Unless noted, % is set by controls: 0 for no effect and ±100 for the full control effect; potency is the fitted concentration of half-maximal effect.

SMILES | RECQ1 inh-1 | TexasRed fluor | BLM inh | TRb SRC2 PPI | RECQ1 inh conf | RECQ1 inh-2 | others
Clc1ccc([C@@]2(Cn3cncn3)C[C@@H](Br)CO2)c(Cl)c1 | . | -3%[201 µM] | . | -8%[201 µM] | . | .
COC[C@H]1OC(=O)c2coc3c2[C@@]1(C)C1=C(C3=O)[C@@H]2CCC(=O)[C@@]2(C)C[C@H]1OC(C)=O | 35µM* | 45µM*[fluorescent] | . | 35µM* | . | 5%
O=C(O)c1ccccc1-c1nc2ccccc2n1-c1ccccc1 | 11µM* | -1% | 0% | -5% | 40µM* | 1.8µM*
O=c1[nH]c(=O)n(CCC2=CCCCC2)c(O)c1C=NCCCn1ccnc1 | -8% | -1% | -1% | -17% | . | .
CCCCn1c(O)c(/C=N/NC(=O)c2ccncc2)c(=O)[nH]c1=S | ? | 0% | -2% | 18% | . | .
NC(=O)c1ccc(N=Cc2c(O)n(Cc3ccco3)c(=O)[nH]c2=O)cc1 | ? | -2% | ? | -3% | . | ?
CCNc1nc(NC(C)C)nc(OC)n1 | . | -1%[201 µM] | . | 0%[201 µM] | . | .
O=C1C=CC(=O)c2ccccc21 | . | -6%[201 µM] | . | -5%[201 µM] | . | .
CC(C)(C)C(=O)[C@H](Oc1ccc(Cl)cc1)n1cncn1 | . | -2%[201 µM] | . | -7%[201 µM] | . | .
CCC(CC)Nc1c([N+](=O)[O-])cc(C)c(C)c1[N+](=O)[O-] | . | -1%[201 µM] | . | 1%[201 µM] | . | .
Cn1c(O)c(/C=N/NC(=O)c2ccncc2)c(=O)[nH]c1=S | 3.2µM* | -5% | -3% | 6% | ? | 32µM* | RECQ1 ADP FP=34%[91.9 µM]
CN1C[C@H](C(=O)N[C@]2(C)O[C@@]3(O)[C@@H]4CCCN4C(=O)[C@H](Cc4ccccc4)N3C2=O)C=C2c3cccc4[nH]cc(c34)C[C@H]21 | ? | ? | -12% | -15% | ? | . | RECQ1 ADP FP=7.1µM*
COP(=S)(OC)Oc1c(Cl)cc(C)cc1Cl | . | 2%[201 µM] | . | 11%[201 µM] | . | .
N#Cc1c[nH]cc1-c1cccc2c1OC(F)(F)O2 | . | -8%[201 µM] | . | 0%[201 µM] | . | .
CC(C)CCNC(=O)c1c(N)n(Cc2ccc3c(c2)OCO3)c2nc3ccccc3nc12 | ? | 0% | -27% | ? | . | -18%
CC[C@@H](CO)NC(=O)[C@@H]1C=C2c3cccc4[nH]cc(c34)C[C@H]2N(C)C1 | 35µM* | 12% | -17% | -17% | 3% | . | RECQ1 ADP FP=112µM*
CCOP(N)(=O)Oc1ccc(SC)c(C)c1 (stereo unspecified) | . | 3%[201 µM] | . | -9%[201 µM] | . | .
CNc1ccc2oc(C[C@@H]3OC4(CC[C@@H]3C)O[C@H]([C@@H](C)C(=O)c3ccc[nH]3)[C@H](C)C[C@H]4C)nc2c1C(=O)O (stereo partly specified) | ? | -2% | . | -24% | . | 9%
CNc1ccc2oc(C[C@H]3O[C@@]4(CC[C@H]3C)O[C@H]([C@H](C)C(=O)c3ccc[nH]3)[C@H](C)C[C@H]4C)nc2c1C(=O)O | ? | 1% | -27% | 1% | . | -11%
CCCNC(=O)c1c(N)n(Cc2ccc3c(c2)OCO3)c2nc3ccccc3nc12 | -7% | 3% | -9% | -27% | . | .
CCN(CC)C(=O)N[C@@H]1C=C2c3cccc4[nH]cc(c34)C[C@H]2N(C)C1 | ? | 2% | -8% | 1% | -6% | . | RECQ1 ADP FP=22µM*
C=CCC1=C(C)[C@@H](OC(=O)[C@@H]2[C@@H](C=C(C)C)C2(C)C)CC1=O | . | 2%[201 µM] | . | 2%[201 µM] | . | .
CCCOc1ccc(N2C(=O)CC(N3CC=C(c4ccccc4)CC3)C2=O)cc1 (stereo unspecified) | -1% | -6% | -8% | 6% | . | .
O=C1C=CC(=O)C=C1 | ? | -6% | . | -4% | . | .
O=c1c2ccccc2nc(-c2ccccc2F)n1-c1ccccc1 | . | . | -2% | . | . | .
SMILES | RECQ1 inh-1 | TexasRed fluor | BLM inh | TRb SRC2 PPI | RECQ1 inh conf | RECQ1 inh-2 | others
CCCCNC(=O)Oc1c(Br)cc2sc(=O)oc2c1Br | 11µM* | -7% | -9% | -9% | 5%[114 µM] | . | RECQ1 ADP FP=12%[91.9 µM]
CC(Oc1ccc(Cl)cc1Cl)C(=O)Nc1ccc(S(=O)(=O)Nc2cnc3ccccc3n2)cc1 (stereo unspecified) | 18µM* | -5% | -23% | 9% | -9%[114 µM] | ? | RECQ1 ADP FP=9%[91.9 µM]
CCC(C=C[C@@H]1OC(=O)C=C[C@H]1C)=C[C@H](C)CC=CC(C)=C[C@@H](C)C(=O)[C@@H](C)[C@H](O)[C@@H](C)CC(C)=CC(=O)O | ? | 0%[2.82 µM] | ? | 1%[2.82 µM] | . | 1.3µM*
O=C1C=CC(=O)C(Cl)=C1 | 20µM* | -8% | -16% | -1% | ? | . | RECQ1 ADP FP=16µM*
C=C1C(=O)O[C@@H]2C[C@@H](C)[C@@H]3C=CC(=O)[C@@]3(C)[C@@H](OC(=O)CC(=O)O[C@H]3[C@@H]4C(=C)C(=O)O[C@@H]4C[C@@H](C)[C@@H]4C=CC(=O)[C@]43C)[C@H]12 | 25µM* | -11% | 22µM* | ? | 14µM* | . | RECQ1 ADP FP=-4%[91.9 µM]
COCCNC(=O)c1c(N)n(CCC(C)C)c2nc3ccccc3nc12 | -9% | -3% | ? | 3% | . | .
COc1cccc(CNC(=O)CSc2ccc(-c3ccco3)nn2)c1 | ? | -3% | -20% | -3% | . | -14%
O=C(O)CCn1cc(C=C2C(=O)NC(=O)NC2=O)c(-c2cc3ccccc3oc2=O)n1 | 21% | 1% | 3% | -2% | 15% | . | RECQ1 ADP FP=-3%
CCCCNC(=O)c1c(N)n(CCCOC)c2nc3ccccc3nc12 | ? | 1% | ? | ? | . | -11%
O=C1CC(N2CC=C(c3ccccc3)CC2)C(=O)N1c1ccc(F)cc1 (stereo unspecified) | 28µM* | 7% | -7% | 8% | . | -24%
Oc1ccc(C(c2ccc(O)cc2)(C(F)(F)F)C(F)(F)F)cc1 | . | -1%[201 µM] | . | 2%[201 µM] | . | .
COC(=O)c1c(C(F)F)nc(C(F)(F)F)c(C2=NCCS2)c1CC(C)C | . | -2%[201 µM] | . | -5%[201 µM] | . | .
CC[C@@H](CO)NC(=O)[C@@H]1C=C2c3cccc4c3c(cn4C)C[C@H]2N(C)C1 | 40µM*! | ? | -15% | ? | ? | .
C=CC1(C)OC(=O)N(c2cc(Cl)cc(Cl)c2)C1=O (stereo unspecified) | . | -1%[201 µM] | . | -5%[201 µM] | . | .
O=c1[nH]c(=S)n(CCC2=CCCCC2)c(O)c1C=NCCCn1ccnc1 | ? | 6% | -8% | 2% | . | -19%
COC(=O)C1C=C2c3cccc4[nH]cc(c34)CC2N(C)C1 (stereo unspecified) | ? | 24% | -26% | -13% | . | .
CCCCCCCCCCCCC1=C(OC(C)=O)C(=O)c2ccccc2C1=O | . | 0%[201 µM] | . | -9%[201 µM] | . | .
CCSC(C)CC1CC(=O)C(/C(CC)=N/OC/C=C/Cl)=C(O)C1 (stereo unspecified) | . | -13%[201 µM] | . | -7%[201 µM] | . | .
CC(Oc1ccc(Cl)cc1Cl)C(=O)O (stereo unspecified) | . | 0%[201 µM] | . | 2%[201 µM] | . | .

Screening data (PubChem BioAssay)
